From the OligoGym collection

molecular target: DMKN; test: pooled miR-30 sensor sort-seq; sequence = guide strand; details: shRNA
Also: reference of the scale not given here.

| Sequence | sensor-assay potency score (higher = more potent) |
| --- | --- |
| TTCTGTTTGAAATCCTCCCAGA | -0.45 |
| TGCCTGTCTGCCAATCTCGTGC | -0.915 |
| TTCCTCTCCGCTCTGCAGGGGG | -0.64 |
| TTGTAGTTCTGATCGGCTCTGC | 0.13 |
| TTGTTGTTGTCACCATTGCTGC | -0.932 |
| TGACTGAGTACTTCCCACCATA | -1.25 |
| TCGAATGACATCTTCTGCCTGT | 0.442 |
| TTTGCAGGGGTCTTGACTGAGT | -1.13 |

molecular target: DMRT3; test: as above; details: shRNA

| Sequence | sensor-assay potency score (higher = more potent) |
| --- | --- |
| TTTGTCACTGAAGACCTCTGTA | 0.155 |
| TACTCTTTGCCACATCTGGGGA | -0.96 |
| TTGCAACAGAACCACTTCCTTT | -0.544 |
| TTACTCTTTGCCACATCTGGGG | -0.22 |
| TTGTCTCTGAAAACTGTCCAAG | -0.806 |
| TTTTTTAACACTTCAAGCGGCG | -0.226 |
| TTTGACACAAATGGACACCCAT | 0.206 |
| TACATTAACCTGACAAAGCTTA | 0.0811 |
| TACATTGACATTACACATGTTT | -0.269 |
| TAGACTCTCAGGTTCTGCGGAA | -0.423 |
| TTGACACAAATGGACACCCATC | -1.32 |

molecular target: DMRTC2; test: as above; details: shRNA

| Sequence | sensor-assay potency score (higher = more potent) |
| --- | --- |
| TCAGTACTGGGTGAGATCCTGG | -0.163 |
| TTTGTGACACTCGCAAGCCTGG | -0.968 |
| TCAGAGTTGAGTGTGTGCGGGG | -0.0492 |
| ATATGCAGAGCAACAGAGGGGG | -0.319 |
| TATGCAGAGCAACAGAGGGGGC | -1.35 |
| TTCTGAAGTGGTTGGGAGCTTT | -0.576 |
| TAGCTGAAGAGGGTCTGGGGTG | -1.25 |
| TTGTGACACTCGCAAGCCTGGA | -1.29 |
| TATCAGAGTTGAGTGTGTGCGG | -0.137 |
| TCTGAGGGACCAGATGTCCGGG | -1.06 |
| ATTTGTGACACTCGCAAGCCTG | -0.869 |
| ACACATTTGTGACACTCGCAAG | -1.72 |

molecular target: DMXL1; test: as above; details: shRNA

| Sequence | sensor-assay potency score (higher = more potent) |
| --- | --- |
| TTGTTTCTGAAAACACTGCTAT | 0.009 |
| TTTCTGAACTTCCATCTGGAGA | -0.95 |
| TTCTACATTATACCAAACCTTC | -0.955 |
| TAAGTTAAAAGCATTGTGCATT | -0.306 |
| TTTAACACTATGACATACTGAT | 0.376 |
| TTGAACTCGTTCTTTACTGGAA | -0.246 |
| AAATAGTACATAATTGTCCCAT | 0.365 |
| TTTTCTATAATTCTGAATCAGA | -0.788 |
| TTCTTGAACATCATGACTGGAA | -0.0948 |
